Experimental findings from PubChem BioAssay (NCATS) are described below.

The nature of assay [1]: P-glycoprotein substrates identified in KB-3-1 adenocarcinoma cell line, qHTS therapeutic library screen (AID 1346986). Further: nearly all actives have a fitted effect of over 60% in size. The settings on record: KB-3-1 parental cells viability, CellTiter-Glo, 72 h; series mostly up to 93.4 µM. In short, it runs like this: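 Counter-screen: cherry-picked hits retested in the KB pair and in HEK-293 pcDNA/MDR-19 cells ± tariquidar. Primary screen used 72 h CellTiter-Glo viability in KB-3-1 and KB-8-5-11.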
In general terms: qHTS replaces the single test concentration by a dilution series.

The subject of assay [2] is Zika virus NS2B-NS3 protease (unlinked complex). Description: Primary screen GU Rhodamine qHTS for Zika virus inhibitors: Unlinked NS2B-NS3 protease assay (AID 1347159). Further: on the % scale 0 is the no-effect control and ±100 the full control effect; nearly all actives have a fitted effect of over 60% in size. The conditions noted are these: Recombinant ZIKV NS2B-NS3 protease, Rhodamine110 substrate fluorescence; series mostly up to 107 µM. The procedure, abridged: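 A qHTS format was used, with compound concentrations ranging up to 114 microM. Each compound was preincubated with 25 nM NS2B-NS3 protease, and the substrate was then added at 1.5 microM. Curves were fitted with a 4-parameter Hill model.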

For assay [3], the system named is Zika virus NS2B-NS3 protease (linked construct). Put plainly: Primary screen NINDS Rhodamine qHTS for Zika virus inhibitors (AID 1347160). Further: nearly all actives have a fitted effect of over 55% in size. On activity change, negative = inhibition: on the % scale 0 is the no-effect control and ±100 the full control effect. The conditions noted are these: purified NS2B-NS3 protease, Rhodamine110 substrate fluorescence; series mostly up to 57.1 µM. The procedure, abridged: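 Kinetic fluorescence (Ex 480 nm, Em 540 nm) over 15 min with 1.5 microM Rhodamine110 peptide and 25 nM linked protease.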

Assay [4] in a line: Primary redox qHTS assay for identification of artifact compounds. (AID 1845223).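 Further: 0% = DMSO and 100% = reference compound.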 The conditions noted are these: Amplex Red/HRP redox cycling with DTT, fluorescence; series mostly up to 53.8 µM. In short, it runs like this:
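Amplex Red (25 uM) and HRP (250 mU/mL) in HBSS, with compounds for 15 min, then 250 uM DTT for 30 min, room temperature, dark. Fluorescence 525/598 nm read; normalized to DMSO and 10 uM DA3003; Hill fit.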

The next assay deals with KB-3-1. Put plainly: Cytotoxic Profiling of Annotated Libraries Using Quantitative High-Throughput Screening (AID 1296008). Further: nearly all actives have a fitted effect of over 60% in size. Further: potency means the concentration at half of the fitted maximal effect. On max response: on the % scale 0 is the no-effect control and ±100 the full control effect. The settings on record: Five cell lines viability, CellTiter-Glo ATP luminescence, 48-72 h; max response: stronger effect = lower value. In short, it runs like this: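 Cytotoxicity was measured as CellTiter-Glo ATP luminescence, read after 10 min at room temperature. Compound treatment of the cells lasted 48 or 72 hr at 37 degrees Celsius in a qHTS format.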
(Cellular ATP, detected with luciferase, serves as a proxy for viable cell number.)

The subject of a further assay is HACAT. Description: qHTS assay to identify novel small-molecules to repurpose for Merkel cell carcinoma treatment (AID 1296009). Further: nearly all actives have a fitted effect of over 60% in size. The conditions noted are these: MCC and control cell lines, CellTiter-Glo viability, 72 h; at 44.8 µM (top of the series) unless noted. The procedure, abridged: (§1)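 After compound transfer in DMSO, plates were kept 72 hr at 37 degree celsius. Luminescent ATP signal from CellTiter-Glo served as viability measure, normalized against DMSO and no-cell controls.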

A further assay relates to NIH3T3. Described as above. The settings on record: MCC and control cell lines, CellTiter-Glo viability, 72 h; at 44.8 µM (top of the series) unless noted. In short, it runs like this: as §1
A further assay has as its system HeLa. Put plainly: Primary qHTS to identify gynecologic anti-cancer compounds using libraries of approved drugs and bioactive compounds (AID 1345084). Further: nearly all actives have a fitted effect of over 55% in size. Further: potency means the concentration at half of the fitted maximal effect. On activity change, negative = cytotoxicity: on the % scale 0 is the no-effect control and ±100 the full control effect. The conditions noted are these: Gynecologic cancer cell panel viability, ATPlite luminescence, 48 h; series mostly up to 57.5 µM. In short, it runs like this: (§2)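 48 h compound exposure at 37 C, 5% CO2; five-point qHTS. ATPlite luminescence readout of cell ATP.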

A further assay has as its system SKOV3. The description is as above. The settings on record: Gynecologic cancer cell panel viability, ATPlite luminescence, 48 h; series mostly up to 57.5 µM. In short, it runs like this:
as §2

Assay [5] is described as follows: Cytotoxicity counterscreen for inhibitors of SARS-CoV-2 cell entry (AID 1645845; calls by dose curve; further: on the % scale 0 is the no-effect control and ±100 the full control effect; nearly all actives have a fitted effect of over 50% in size). The conditions noted are these: cell viability (SARS-CoV-2 entry assay cells); series mostly up to 57.1 µM. In short, it runs like this:
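48 h compound treatment (after 1 h preincubation), HEK293-ACE2 cells, 37 C/5% CO2; ATP luminescence endpoint; normalized to cell wells and media blanks.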
(A counterscreen serves to expose hits that act by an unwanted route or on another target.)

Assay [6] in a line: Primary qHTS for inhibitors of nuclear receptor binding SET domain protein 2 (NSD2) in an RCH-ACV wild type WT cells (2C) (AID 1645877). Further: nearly all actives have a fitted effect of over 70% in size. Further: potency means the concentration at half of the fitted maximal effect. The settings on record: RCH-ACV (leukaemia line) NSD2 WT (2C) viability, CellTiter-Glo, 72 h; series mostly up to 44.9 µM.
Assay [7] addresses Glutathione peroxidase 1 (Homo sapiens) (UniProt P07203). Put plainly: Primary qHTS Assay for Inhibitors of Recombinant Selenoprotein Glutathione Peroxidase 1 (GPX1) (AID 1845191). Further: nearly all actives have a fitted effect of over 65% in size. The conditions noted are these: recombinant GPX1, GR-coupled NADPH fluorescence, 15 min; series mostly up to 48.8 µM. In short, it runs like this:
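10 nM GPX1 + cpd, 30 min RT; start w/ 1 mM GSH, 0.5 mM cumene hydroperoxide, 0.5 mM NADPH, 100 nM GR, 0.01% BSA; buffer 50 mM Tris-HCl pH 7.5, 2 mM EDTA, 150 mM NaCl; Fl 340/450, 0 & 15 min.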

The nature of assay [8]: qHTS drug screen for cell cycle checkpoint inhibitors in PARPi-resistant BRCA-mutant ovarian cancer cell lines. (AID 1963452; calls by dose curve). The settings on record: PEO1/OlaR viability, CellTiter-Glo luminescence, 96 h, stronger effect = lower value. The procedure, abridged:
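PEO1, PEO4 and PEO1/OlaR ovarian cancer cells, 600 per well, exposed 96 h at 37C to a dilution series. Viability read by CellTiter-Glo luminescence, normalized to DMSO and empty wells; activity summarized as Z-AUC.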

A short description of assay [9]: Primary fluorescence-based thiol-reactive (MSTI) qHTS assay for identification of artifact compounds. (AID 1845221).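 Further: thiol-reactive compounds lower the probe fluorescence signal; nearly all actives have a fitted effect of over 65% in size.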 The conditions noted are these: MSTI thiol-reactivity probe, 1 h; series mostly up to 53.8 µM. The procedure, abridged: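 First, 4 uM MSTI in 2% DMSO/PBS pH 7.4 was dispensed; next, compounds were added; then plates sat 1 h at room temperature without light. Finally, emission at 598 nm was recorded.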

In the next assay the test system is CRL-7250. Put plainly: qHTS assay to identify novel small-molecules to repurpose for Merkel cell carcinoma treatment (AID 1296009). Further: nearly all actives have a fitted effect of over 60% in size. The settings on record: MCC and control cell lines, CellTiter-Glo viability, 72 h; series mostly up to 92 µM. In short, it runs like this:
as §1

Assay [10] has as its target Cytochrome P450 2D6 (Homo sapiens) (UniProt P10635). Description: Cytochrome P450 family 2 subfamily D member 6 (CYP2D6) small molecule antagonists: luciferase biochemical (cell-free) qHTS assay (AID 1645840; active means well fitted curve in the direction sought with a large enough effect in the repeat runs; an effect the other way counts as inactive or inconclusive; further: potency means the concentration at half of the fitted maximal effect; nearly all actives have a fitted effect of over 55% in size). The conditions noted are these: P450-Glo CYP2D6 enzyme, luciferin luminescence, 1 h; series mostly up to 57.4 µM. In short, it runs like this:
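P450-Glo luminescent screen: recombinant CYP2D6 enzyme–proluciferin substrate mix preincubated with compound 10 min at room temperature, then NADPH regeneration added for 1 h at room temperature. Detection reagent added for 20 min; luciferin light read as relative luminescence units.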

The target of assay [11] is Cytochrome P450 2C9 (Homo sapiens) (UniProt P11712). Description: Cytochrome P450 family 2 subfamily C member 9 (CYP2C9) small molecule antagonists: luciferase biochemical (cell-free) qHTS assay (AID 1645842; active means well fitted curve in the direction sought with a large enough effect in the repeat runs; an effect the other way counts as inactive or inconclusive; further: nearly all actives have a fitted effect of over 55% in size; further: potency means the concentration at half of the fitted maximal effect). The conditions noted are these: P450-Glo CYP2C9 enzyme assay, luciferin luminescence; series mostly up to 57.4 µM. In short, it runs like this:
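Luminescence, after 20 min with luciferin detection reagent, reflected CYP2C9 turnover during a 1 h NADPH-driven reaction at 37C. Enzyme-substrate mix contained 0.4% bovine serum albumin and was preincubated with compound 10 min at room temperature.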

Assay [12] has as its target Guanidinoacetate N-methyltransferase (Homo sapiens) (UniProt Q14353). Put plainly: Confirmatory Screen for Target Class Profiling of Small Molecule Inhibitors of Methyltransferases (AID 1745852; calls by dose curve; further: on the % scale 0 is the no-effect control and ±100 the full control effect). The conditions noted are these: MTase-Glo luminescence, SAH detection, recombinant enzyme; activity change, negative = inhibition: at 57.3 µM (top of the series) unless noted; series mostly up to 57.3 µM.

Inconclusive results are not listed. Calls of active or inactive are those of the source. Unless noted, the call rests on the fitted dose curve; in most records, active means well fitted curve in the direction sought with a large enough effect; inconclusive means small, poorly fitted or top-dose-only effect, or another doubt; inactive means no such curve, though single readings can be large; an effect the other way counts as inactive or inconclusive.

Chain of Glutathione peroxidase 1 (Homo sapiens) (P07203 whole entry, looked up): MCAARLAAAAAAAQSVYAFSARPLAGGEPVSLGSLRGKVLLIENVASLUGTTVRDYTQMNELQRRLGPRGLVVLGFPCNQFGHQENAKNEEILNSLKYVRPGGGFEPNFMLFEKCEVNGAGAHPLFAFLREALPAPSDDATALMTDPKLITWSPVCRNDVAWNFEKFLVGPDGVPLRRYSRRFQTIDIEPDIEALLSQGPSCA
Chain of Cytochrome P450 2D6 (Homo sapiens) (P10635 whole entry, looked up): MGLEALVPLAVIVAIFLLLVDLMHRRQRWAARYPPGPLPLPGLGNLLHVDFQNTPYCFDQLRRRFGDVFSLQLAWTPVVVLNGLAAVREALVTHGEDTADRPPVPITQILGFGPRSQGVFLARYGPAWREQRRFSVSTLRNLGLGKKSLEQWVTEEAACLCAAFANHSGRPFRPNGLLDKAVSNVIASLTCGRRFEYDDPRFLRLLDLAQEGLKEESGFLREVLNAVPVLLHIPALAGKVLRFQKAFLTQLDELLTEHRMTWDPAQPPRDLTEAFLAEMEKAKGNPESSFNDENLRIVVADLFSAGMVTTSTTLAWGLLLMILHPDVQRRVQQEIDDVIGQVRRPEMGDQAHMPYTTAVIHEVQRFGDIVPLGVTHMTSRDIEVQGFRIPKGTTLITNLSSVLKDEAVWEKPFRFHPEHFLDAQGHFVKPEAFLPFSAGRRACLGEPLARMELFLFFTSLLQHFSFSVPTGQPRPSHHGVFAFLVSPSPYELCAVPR
Chain of Cytochrome P450 2C9 (Homo sapiens) (P11712 whole entry, looked up): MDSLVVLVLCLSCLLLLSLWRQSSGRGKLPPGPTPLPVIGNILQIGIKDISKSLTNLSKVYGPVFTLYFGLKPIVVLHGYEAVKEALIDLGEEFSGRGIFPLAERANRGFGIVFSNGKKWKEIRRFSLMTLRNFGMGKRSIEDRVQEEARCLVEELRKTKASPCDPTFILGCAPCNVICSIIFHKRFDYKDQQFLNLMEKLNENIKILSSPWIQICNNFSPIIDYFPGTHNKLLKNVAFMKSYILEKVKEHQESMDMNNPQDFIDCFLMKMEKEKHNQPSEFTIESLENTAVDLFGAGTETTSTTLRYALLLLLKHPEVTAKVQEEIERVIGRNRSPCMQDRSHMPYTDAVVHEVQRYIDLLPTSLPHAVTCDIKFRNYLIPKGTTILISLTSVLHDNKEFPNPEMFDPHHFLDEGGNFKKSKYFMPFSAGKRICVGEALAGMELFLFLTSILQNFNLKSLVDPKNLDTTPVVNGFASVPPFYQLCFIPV

With `C/C=C(\C)C(=O)OC1CC2C(CC=C3CC(OC4CC(OC)C(OC5CC(OC)C(OC6CC(OC)C(OC7CC(OC)C(O)C(C)O7)C(C)O6)C(C)O5)C(C)O4)CCC32C)C2(O)CCC(C(C)=O)C12C` (stereo not given), the outcome in assay [1] is “inactive [at 9.29 µM]”; with HACAT it was “inactive [at 9.27 µM]”; in the assay with NIH3T3, “inactive [at 9.27 µM]”. Besides, the Potency result in assay [2] and in assay [3] was “inactive” throughout. For the same compound, the redox activity (% of DA3003) in [4] was 4.9% [at 11.5 µM] (inactive). Besides, in the assay with KB-3-1, the compound was classed as inactive. For the same compound, the activity change, negative = cytotoxicity is 9.98% [at 11.6 µM] (inactive) in the assay on HeLa and -3.35% [at 11.6 µM] (inactive) in the assay on SKOV3.
On to `COc1cc(C(=O)N2CC[C@@H](O)[C@@H](N)C2)cc2nc(-c3cc4ccccc4n3CC3CC3)n(C)c12`, for which the Potency entry in [5] and in assay [7] was “inactive” throughout. Besides, the Potency in assay [6] was 18.6 µM (active). Further, the Z-AUC in assay [8] is 0.124 (inactive); in [8] (measured here: PEO1 parental Z-AUC) it was 1.05; in assay [8] (measured here: PEO4 Z-AUC), 0.456.
Turning to `CC12CCC3C(C1)c1c(cc(O)c(C(=O)c4ccccc4)c1OC3(C)C)O2` (stereo not given), the Potency result (in assay [3]; in [6]; in [9]; in the assay on CRL-7250; in the assay on HeLa; in the assay with SKOV3) was “inactive” each time. For the same compound, in the assay with KB-3-1, the max response is -6.92% (inactive).
As for `CN(C(=O)C(c1ccccc1)c1ccccc1)[C@H](CN1CC[C@H](O)C1)c1ccccc1`, the Potency result (in assay [2]; in assay [11]; in [7]; in [9]; in assay [4]; in the assay on CRL-7250) was “inactive” throughout. The Potency result with HeLa and in the assay on SKOV3 was “inactive” each time. Besides, in assay [10], the Potency was 0.122 µM (active). For the same compound, the max response in the assay on KB-3-1 was -3.45% (inactive). In the assay with HACAT, the compound was called inactive.
On to `Fc1cc(F)c2c(c1)C1C=CCC1C(c1cccnc1)N2` (stereo not given), for which the Potency entry in assay [2], in [3] and in assay [4] was “inactive” each time. The Potency was 23.9 µM (active) in assay [10]; 5.35 µM (active) in [11]; 16.3 µM (active) in [6]; 4.61 µM (active) in the assay on KB-3-1; 10 µM (active) in the assay with HeLa; 11.2 µM (active) in the assay with SKOV3. Further, in assay [12], the activity change, negative = inhibition was 0.0443%.
With `C=C(C)C(=O)O[C@H]1[C@@H]2[C@H](C)C(=O)O[C@@H]2C[C@@H](C)[C@@H]2C=CC(=O)[C@]21C`, the Potency result (in assay [2]; in [7]; in assay [9]; in assay [4]; in the assay on HeLa) was “inactive” in each case. Further, the Potency in assay [6] is 1.79 µM (active); in the assay with KB-3-1, 3.21 µM (active).
With `C[C@]12CC[C@H](O)C[C@@]1(O)CC[C@@H]1[C@@H]2CC[C@]2(C)[C@@H](c3ccc(=O)oc3)CC[C@]12O`, the Potency entry (in assay [2]; in assay [3]; in assay [9]; in assay [4]; with HeLa; in the assay on SKOV3) was “inactive” each time.
Consider `COC(=O)C12C(=O)C(C)(O)C(=O)C1(C)C(C)=CC1C34CCC(OC3=O)C(C)(C)C4CCC12C` (stereo not given), for which the Potency result (in assay [6]; in [7]; with HeLa; with SKOV3) was “inactive” throughout. Besides, in the assay with KB-3-1, the max response was -12.2% (inactive).
For the compound `CC(=O)OC[C@]12[C@H](OC(C)=O)C(=O)[C@@H]3[C@@H](O)[C@@]14O[C@@]3(C)COC(=O)c1cccnc1[C@@H](C)[C@H](C)C(=O)O[C@@H]([C@H](OC(C)=O)[C@@H]2OC(C)=O)[C@]4(C)O`, the Potency entry (in assay [2]; in [3]; in assay [7]; in assay [4]; in the assay on CRL-7250; in the assay on HeLa) was “inactive” throughout. Moreover, the Potency entry in the assay with SKOV3 is “inactive”. For the same compound, the max response with KB-3-1 was 7.87% (inactive). Further, the outcome in the assay on HACAT was “inactive [at 17.4 µM]”.
